Assay [1] in a line: qHTS assay to identify small molecule agonists of the estrogen receptor alpha (ER-alpha) signaling pathway in the presence of an antagonist - cell viability counter screen (AID 1259386). Note: nearly all actives have a fitted effect of over 30% in size. Note: potency is the fitted concentration of half-maximal effect. In a few lines:
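Compounds tested at 15 concentrations for 22 h at 37C alongside 10.0nM (final) ICI-182,780 antagonist, in VM7Luc4E2 cells grown in phenol red-free, charcoal-stripped medium. Viability read by CellTiter-Fluor fluorescence after 1 h reagent incubation.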
Background: Quantitative high-throughput screening tests each substance at several concentrations.

In assay [2] the target is Progesterone receptor (Homo sapiens) (UniProt P06401). Description: qHTS assay to identify small molecule agonists of the progesterone receptor (PR) signaling pathway (AID 1346784; calls by dose curve; note: nearly all actives have a fitted effect of over 30% in size). In a few lines: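 The screen uses PR-UAS-bla HEK 293T cells in charcoal-stripped serum (2%). Compounds are applied for 16 hr at 37C after a 6 hr pre-incubation, and reporter activity is detected with a FRET beta-lactamase substrate after 2 hr at room temperature.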

The nature of assay [3]: qHTS assay to identify small molecule antagonists of the progesterone receptor (PR) signaling pathway - cell viability counter screen (AID 1346798). Note: nearly all actives have a fitted effect of over 50% in size. Note: potency is the fitted concentration of half-maximal effect. In a few lines: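 Viability was determined by ATP-based luminescence (CellTiter-Glo) in PR-UAS-bla HEK293T cells cultured in 2% charcoal-stripped serum and incubated 16 hr with compounds under R5020 stimulation.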
Assay [4] is described as follows: qHTS assay to identify small molecule agonists of the progesterone receptor (PR) signaling pathway - cell viability counter screen (AID 1346799; calls by dose curve; note: nearly all actives have a fitted effect of over 45% in size; note: potency is the fitted concentration of half-maximal effect). In a few lines:
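Viability was scored by ATP luminescence (CellTiter-Glo, 30 min, room temperature) in the same wells used for the reporter readout, after 16 hr compound exposure of PR-UAS-bla HEK293T cells.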

Assay [5] in a line: qHTS assay to identify small molecule antagonists of the TGF-beta/Smad signaling pathway - cell viability counter screen (AID 1346824). Note: nearly all actives have a fitted effect of over 50% in size. Note: potency is the fitted concentration of half-maximal effect. In a few lines: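 SBE-bla HEK 293T cells, incubated overnight, then compound plus 0.25 ng/mL TGF-beta1 (stock added) for 5 hr at 37 C. Viability was read in the same wells by CellTiter-Glo luminescence after 30 min at room temperature.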
The nature of assay [6]: qHTS assay to identify small molecule agonists of the TGF-beta/Smad signaling pathway - cell viability counter screen (AID 1346829). Note: nearly all actives have a fitted effect of over 45% in size. Note: potency is the fitted concentration of half-maximal effect. In a few lines: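 Compound-treated SBE-bla HEK 293T cells (5 hr, 37 C) were assessed for viability with CellTiter-Glo in parallel with the reporter read.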
Assay [7] can be described thus: qHTS assay to identify small molecule agonists of the TGF-beta/Smad signaling pathway (AID 1346859; active = well fitted activation curve with a large enough effect in the signal ratio in the repeat runs, not every such curve was filed as active; the % refers to the signal ratio; note: series mostly up to about 77 µM). In a few lines:
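Dual-wavelength fluorescence (460/530 nm emission) quantified beta-lactamase expression under the Smad binding element in HEK 293T cells following 5 hr compound treatment at 37 C.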

The target of assay [8] is Thyrotropin-releasing hormone receptor (Homo sapiens) (UniProt P34981). Description: qHTS assay to identify small molecule antagonists of the thyrotropin-releasing hormone receptor (TRHR) signaling pathway (AID 1346877; active = well fitted inhibition curve with a large enough effect in the repeat runs, not every such curve was filed as active; note: series mostly up to about 51 µM). In a few lines:
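Antagonist mode: after a 5 min room-temperature compound exposure, cells were stimulated with 1 nM (final) TRH. Dye-loaded TRHR-HEK293 cells were used, and calcium-dependent fluorescence was followed for 3 min, with 15-point titrations run in triplicate.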

The target is the same in assay [9]. Description: qHTS assay to identify small molecule agonists of the thyrotropin-releasing hormone receptor (TRHR) signaling pathway (AID 1346891; calls by dose curve;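 note: HEK293 cells expressing TRHR with calcium dye readout; series mostly up to about 58 µM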). In a few lines:
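Kinetic fluorescence (3 min, 1 s intervals) reported intracellular calcium after compound transfer onto TRHR-Hek293 cells pre-loaded with dye for 2 h at 37 °C.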

Assay [10] is described as follows: Human pregnane X receptor (PXR) small molecule agonists, qHTS cell viability counter screen (AID 1346977). Note: nearly all actives have a fitted effect of over 50% in size. Note: potency is the fitted concentration of half-maximal effect. In a few lines: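 HepG2 cells stably carrying the PXR-Luc reporter are cultured with 5% charcoal-stripped FBS and treated with compounds for 24hr. CellTiter-Fluor is added at 23hr and fluorescence is read after 1hr.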
The nature of assay [11]: Caspase-3/7 induction in HepG2 cells by small molecules, qHTS assay (AID 1346978). Note: nearly all actives have a fitted effect of over 15% in size. Note: potency is the fitted concentration of half-maximal effect. In a few lines: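 Wild-type HepG2 cells, 2,000/well, settled 5 hr at 37 C and 5% CO2, then compound-treated for 17 hr; caspase-3/7 activity read by luminescent Caspase-Glo 3/7 after 30 min at room temperature.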
The nature of assay [12]: Caspase-3/7 induction in CHO-K1 cells by small molecules, qHTS cell viability counter screen (AID 1346979). Note: nearly all actives have a fitted effect of over 35% in size. Note: potency is the fitted concentration of half-maximal effect. In a few lines: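 Seeding: 1,500 CHO-K1 cells/well. Rest: 5hr, 37C. Treatment: compounds in DMSO, 16hr. Read: CellTiter-Fluor, 1hr, fluorescence.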
The nature of assay [13]: Caspase-3/7 induction in CHO-K1 cells by small molecules, qHTS assay (AID 1346980). Note: nearly all actives have a fitted effect of over 15% in size. Note: potency is the fitted concentration of half-maximal effect. In a few lines: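 Wild-type CHO-K1 cells exposed to compounds for 17hr at 37 C, 5% CO2. Caspase-3/7 activity then measured by Caspase-Glo 3/7 luminescence after 30min at room temperature.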
A short description of assay [14]: Caspase-3/7 induction in HepG2 cells by small molecules, qHTS cell viability counter screen (AID 1346981). Note: nearly all actives have a fitted effect of over 30% in size. Note: potency is the fitted concentration of half-maximal effect. In a few lines: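 CellTiter-Fluor fluorescence measured viability in the same wells used for Caspase-Glo 3/7. HepG2 (wild type) at 2,000 cells/well were pre-incubated 5 hr, dosed, and given reagent at 16 hr, with 1 hr further at 37C.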
For assay [15], the target named is Nuclear receptor subfamily 1 group I member 2 (Homo sapiens) (UniProt O75469). Description: Human pregnane X receptor (PXR) small molecule agonists, qHTS assay (AID 1346982). Note: nearly all actives have a fitted effect of over 35% in size. Note: potency is the fitted concentration of half-maximal effect. In a few lines: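 Agonist mode: luminescence from ONE-Glo after 24 h compound exposure at 37C in HepG2 cells carrying hPXR-responsive CYP3A4 luciferase, plated in charcoal-stripped serum medium 5 h beforehand.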

Assay [16] has as its target Cytochrome P450 2D6 (Homo sapiens) (UniProt P10635). Description: Cytochrome P450 Family 2 Subfamily D Member 6 (CYP2D6) small molecule antagonists: luciferase reporter qHTS assay (AID 1671196). Note: nearly all actives have a fitted effect of over 50% in size. Note: potency is the fitted concentration of half-maximal effect. In a few lines:
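CYP2D6 activity was followed as luminescence from its luciferin product after a 1 h NADPH-driven reaction at room temperature. Enzyme-substrate mix and compound were pre-incubated for 10 min, and the signal was read 20 min after adding detection reagent.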

The target in assay [17] is Progesterone receptor (Homo sapiens) (UniProt P06401). Description: qHTS assay to identify small molecule antagonists of the progesterone receptor (PR) signaling pathway (AID 1346795; active = well fitted inhibition curve with a large enough effect in the signal ratio in the repeat runs, not every such curve was filed as active; the % refers to the signal ratio; note: potency is the fitted concentration of half-maximal effect). In a few lines: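 After 6 hr plating at 37C in 2% stripped-serum medium, PR-UAS-bla HEK293T cells got compounds, then 1 nM R5020. Sixteen hours later, LiveBLAzer substrate was applied for 2 hr at room temperature and fluorescence was recorded.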

Assay [18] concerns the target Nuclear receptor subfamily 1 group I member 2 (Homo sapiens) (UniProt O75469). Description: Human pregnane X receptor (PXR) activation by small molecules, qHTS assay (AID 1346985). Note: nearly all actives have a fitted effect of over 40% in size. In a few lines: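 DPX-2 cells (HepG2 co-transfected with a PXR response element and a CYP3A4-promoter luciferase construct) were seeded at 2,000 per well, rested 5 hr at 37C, then exposed to DMSO-dissolved compounds for 24 hr. Activation was read as luciferase luminescence.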

“And” between values parts separate entries of the source, which are not always exact repeats. Equal entries are not always repeated. Values without a mark were called inactive. Inconclusive results are not listed. The source made the active and inactive calls. Unless noted, calls come from the whole dose curve; as a rule, active = well fitted curve in the direction sought with a large enough effect in the repeat runs; inconclusive = weak or mixed curves; inactive = no such curve, though single readings can be large; an effect the other way counts as inactive or inconclusive.

Progesterone receptor (Homo sapiens), sequence (P06401 whole entry, looked up): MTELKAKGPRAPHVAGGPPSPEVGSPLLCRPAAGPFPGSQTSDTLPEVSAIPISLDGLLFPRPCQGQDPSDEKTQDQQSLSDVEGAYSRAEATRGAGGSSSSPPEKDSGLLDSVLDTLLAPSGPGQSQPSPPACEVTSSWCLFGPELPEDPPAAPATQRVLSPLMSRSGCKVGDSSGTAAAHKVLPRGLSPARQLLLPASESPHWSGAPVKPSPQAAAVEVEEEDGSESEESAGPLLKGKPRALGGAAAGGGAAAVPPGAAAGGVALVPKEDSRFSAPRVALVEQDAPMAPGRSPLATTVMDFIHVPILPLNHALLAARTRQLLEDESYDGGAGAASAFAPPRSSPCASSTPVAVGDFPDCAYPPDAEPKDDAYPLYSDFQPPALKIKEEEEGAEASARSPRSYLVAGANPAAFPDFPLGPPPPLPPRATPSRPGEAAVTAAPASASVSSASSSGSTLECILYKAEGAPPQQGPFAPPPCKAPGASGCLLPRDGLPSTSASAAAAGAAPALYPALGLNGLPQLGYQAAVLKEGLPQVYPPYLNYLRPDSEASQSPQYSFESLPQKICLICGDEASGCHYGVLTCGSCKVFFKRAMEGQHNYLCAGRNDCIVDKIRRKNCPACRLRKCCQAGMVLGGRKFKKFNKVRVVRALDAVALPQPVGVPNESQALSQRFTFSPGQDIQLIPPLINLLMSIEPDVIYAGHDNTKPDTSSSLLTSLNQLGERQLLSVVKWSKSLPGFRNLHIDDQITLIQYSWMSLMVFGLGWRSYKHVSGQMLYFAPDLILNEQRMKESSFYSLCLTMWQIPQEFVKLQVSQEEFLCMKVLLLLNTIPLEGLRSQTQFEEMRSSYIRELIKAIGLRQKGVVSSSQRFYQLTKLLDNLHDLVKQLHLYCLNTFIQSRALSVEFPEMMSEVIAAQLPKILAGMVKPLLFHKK
Cytochrome P450 2D6 (Homo sapiens), sequence (P10635 whole entry, looked up): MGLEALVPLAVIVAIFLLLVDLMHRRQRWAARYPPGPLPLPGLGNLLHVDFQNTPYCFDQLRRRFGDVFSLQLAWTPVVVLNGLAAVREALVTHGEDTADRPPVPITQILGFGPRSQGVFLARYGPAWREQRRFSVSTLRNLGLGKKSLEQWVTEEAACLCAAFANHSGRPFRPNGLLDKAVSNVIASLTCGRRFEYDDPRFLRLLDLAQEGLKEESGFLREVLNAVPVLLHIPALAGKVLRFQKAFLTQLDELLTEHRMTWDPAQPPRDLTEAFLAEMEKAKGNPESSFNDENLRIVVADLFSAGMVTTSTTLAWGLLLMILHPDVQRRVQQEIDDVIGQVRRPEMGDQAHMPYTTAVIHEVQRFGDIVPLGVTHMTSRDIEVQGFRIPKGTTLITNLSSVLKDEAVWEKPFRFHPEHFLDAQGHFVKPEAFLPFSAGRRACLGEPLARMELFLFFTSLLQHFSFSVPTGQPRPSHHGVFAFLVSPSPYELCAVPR
Nuclear receptor subfamily 1 group I member 2 (Homo sapiens), sequence (O75469 whole entry, looked up): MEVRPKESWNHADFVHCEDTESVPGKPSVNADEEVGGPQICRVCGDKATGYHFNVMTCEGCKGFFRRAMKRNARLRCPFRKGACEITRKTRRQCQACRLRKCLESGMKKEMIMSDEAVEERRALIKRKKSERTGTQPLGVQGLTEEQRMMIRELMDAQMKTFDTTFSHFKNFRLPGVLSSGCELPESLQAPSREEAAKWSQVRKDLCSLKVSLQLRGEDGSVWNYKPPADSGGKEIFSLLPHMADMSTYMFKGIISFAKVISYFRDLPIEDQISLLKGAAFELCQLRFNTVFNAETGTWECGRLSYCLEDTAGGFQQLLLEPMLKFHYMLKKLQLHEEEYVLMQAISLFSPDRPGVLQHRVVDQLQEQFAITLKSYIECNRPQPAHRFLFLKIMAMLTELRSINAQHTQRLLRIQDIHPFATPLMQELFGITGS
Thyrotropin-releasing hormone receptor (Homo sapiens), sequence (P34981 whole entry, looked up): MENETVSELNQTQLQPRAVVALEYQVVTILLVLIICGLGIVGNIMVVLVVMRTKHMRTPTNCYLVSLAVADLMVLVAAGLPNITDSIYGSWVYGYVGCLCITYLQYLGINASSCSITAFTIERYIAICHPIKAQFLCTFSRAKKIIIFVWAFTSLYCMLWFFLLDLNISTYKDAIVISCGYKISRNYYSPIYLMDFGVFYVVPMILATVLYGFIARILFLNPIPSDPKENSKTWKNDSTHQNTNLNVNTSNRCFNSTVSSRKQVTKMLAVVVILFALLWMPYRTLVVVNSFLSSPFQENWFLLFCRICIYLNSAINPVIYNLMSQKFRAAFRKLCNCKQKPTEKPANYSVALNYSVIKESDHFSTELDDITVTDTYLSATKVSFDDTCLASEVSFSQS

With `S=c1nccc[nH]1`, the Potency result in assay [1], in assay [2], in assay [3], in [4], in [5] and in assay [6] was “inactive” each time. Also, the Potency result in assay [7], in assay [8], in [10], in [11], in assay [12] and in assay [13] was “inactive” in each case. Also, the Potency entry in assay [14] and in assay [15] was “inactive” each time. Also, in [9], the call was inactive. Besides, the Potency in assay [16] was 31.8 µM (active).

For `CC1=Nc2ccccc2C1(C)C`, the Potency result in [1], in assay [2], in assay [4], in assay [5], in assay [7] and in assay [8] was “inactive” throughout. The Potency entry in assay [11], in assay [12], in assay [13] and in assay [14] was “inactive” throughout. In addition, the Potency in assay [17] is 30.7 µM (active); in assay [16] it was 71.1 µM (active). Moreover, the outcome in assay [9] was inactive.

Turning to `Cc1c(C)c2c(c(C)c1O)CC[C@@](C)(CCC[C@H](C)CCC[C@H](C)CCCC(C)C)O2`, the Potency result in [1], in assay [17], in assay [3], in [4], in assay [5] and in assay [6] was “inactive” in each case. Also, the Potency entry in [7], in [8], in assay [11], in assay [12], in assay [13] and in assay [14] was “inactive” each time. Also, the Potency entry in assay [15] and in assay [16] was “inactive” throughout. In addition, in [9], the outcome was inactive.

Regarding `CC(C)=CCC1=C(O)c2ccccc2C(=O)C1=O`, the Potency is 43 µM (active) in assay [1]; 60.8 µM (active) in [10]; 30.5 µM (active) in assay [12]; 60.8 µM (active) in assay [14]; 19.2 µM (active) in assay [15]; 44.6 µM (active) in [16]. Also, the Potency result in assay [2], in [5], in assay [6], in assay [7], in assay [8] and in assay [11] was “inactive” throughout. Also, the Potency entry in assay [13] is “inactive”. The result in assay [9] was inactive.

`CCCc1ccc(OCC(=O)N2CCN(C(=O)COc3ccc(CCC)cc3OC)CC2)c(OC)c1`: the Potency result in assay [1], in [17], in assay [3], in [4], in [5] and in assay [6] was “inactive” each time. Besides, the Potency result in assay [8], in assay [10], in assay [11], in [12], in assay [14] and in assay [16] was “inactive” throughout. Besides, the call in assay [9] was inactive. In addition, the Potency in [15] was 4.22 µM (active).

Consider `Cc1ccc(C(=O)O)cc1`, for which the Potency result in assay [1], in assay [17], in [3], in [4], in assay [5] and in assay [6] was “inactive” in each case. Moreover, the Potency entry in assay [7], in assay [8], in [10], in assay [11], in assay [12] and in assay [13] was “inactive” throughout. Moreover, the Potency entry in assay [14], in assay [15] and in assay [16] was “inactive” each time. Moreover, in [9], the call was inactive.

As to `CN(C)c1ccc(C(=C2C=CC(=[N+](C)C)C=C2)c2ccc(N(C)C)cc2)cc1`, the Potency was 8.59 µM (active) and 15.4 µM (active) and 5.96 µM (active) in assay [1]; 19.3 µM (active) in assay [17]; 24.2 µM (active) and 30.6 µM (active) and 21.1 µM (active) in assay [3]; 27.2 µM (active) and 21.1 µM (active) in [4]; 19.4 µM (active) and 43.6 µM (active) and 19 µM (active) in assay [5]; 19.4 µM (active) and 49 µM (active) and 23.9 µM (active) in [6]. Also, the Potency was 3.84 µM (active) and 2.73 µM (active) and 6.68 µM (active) in [10]; 19.2 µM (active) and 27.3 µM (active) and 26.6 µM (active) in assay [11]; 1.71 µM (active) and 686 nM (active) and 2.37 µM (active) in assay [12]; 7.66 µM (active) and 6.11 µM (active) and 8.41 µM (active) in [13]; 17.1 µM (active) and 9.69 µM (active) and 8.41 µM (active) in [14]; 2.42 µM (active) in [15]. Besides, the result in assay [9] was inactive. Further, the Potency entry in assay [18] was “inactive”.

The values are drawn from PubChem BioAssay (Tox21).
